Records with an inconclusive call do not appear. A call without a number means that no potency is given here. Calls of active or inactive are those of the source. The call rests on the fitted dose curve; in most records, active means well fitted curve in the direction sought with a large enough effect; inconclusive means small, poorly fitted or top-dose-only effect, or another doubt; inactive means no such curve, though single readings can be large; an effect the other way counts as inactive or inconclusive.
Key:
[1] = qHTS to identify inhibitors of the type 1 interferon - major histocompatibility complex class I in skeletal muscle: primary screen against the NCATS Pharmaceutical Collection (AID 1347407);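 further: luminescence of HiBiT knocked into endogenous HLA-B as interferon-induced MHC class I level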; further: potency means the concentration at half of the fitted maximal effect
Summary of the method: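 Luminescence from HiBiT-tagged endogenous HLA-B*08:01 served as the read-out of IFN-beta-induced MHC class I in CRISPR-engineered C25cl48 myoblasts. Cells received 4 ng/ml IFN-beta plus compound (high final 46 uM, […]) for 24 h.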

[2] = target: Protein phosphatase 1D (Homo sapiens) (UniProt O15297); test: RapidFire Mass Spectrometry qHTS Assay for Modulators of WT P53-Induced Phosphatase 1 (WIP1) (AID 1347424);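 further: amount of dephosphorylated VEPPL-S-QETFS peptide product formed by WIP1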; further: potency means the concentration at half of the fitted maximal effect
Protein phosphatase 1D (Homo sapiens), sequence (O15297 whole entry, looked up): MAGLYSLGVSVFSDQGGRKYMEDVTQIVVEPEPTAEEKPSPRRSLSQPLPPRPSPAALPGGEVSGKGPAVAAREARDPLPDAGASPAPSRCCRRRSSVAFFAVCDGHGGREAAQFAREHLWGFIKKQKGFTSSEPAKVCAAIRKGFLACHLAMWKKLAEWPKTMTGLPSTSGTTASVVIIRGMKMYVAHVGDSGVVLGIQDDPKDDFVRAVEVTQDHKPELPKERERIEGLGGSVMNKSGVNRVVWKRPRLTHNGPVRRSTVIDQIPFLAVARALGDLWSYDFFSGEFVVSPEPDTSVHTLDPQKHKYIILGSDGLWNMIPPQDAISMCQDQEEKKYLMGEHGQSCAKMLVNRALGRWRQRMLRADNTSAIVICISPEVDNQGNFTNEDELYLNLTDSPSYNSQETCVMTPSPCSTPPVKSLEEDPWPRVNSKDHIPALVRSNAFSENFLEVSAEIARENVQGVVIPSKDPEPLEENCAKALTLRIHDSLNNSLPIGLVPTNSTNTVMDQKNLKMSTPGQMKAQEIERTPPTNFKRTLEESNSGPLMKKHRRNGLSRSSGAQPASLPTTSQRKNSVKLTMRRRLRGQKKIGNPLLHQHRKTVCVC
Summary of the method: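 Mass-spectrometric measurement of dephosphorylated peptide after a 5 min room-temperature reaction of 10 nM WIP1 with 2 uM phosphopeptide, following 1 h compound preincubation in 30 mM MgCl2 buffer.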

[3] = target: Protein phosphatase 1D (Homo sapiens) (UniProt O15297); test: Rhodamine-PBP qHTS Assay for Modulators of WT P53-Induced Phosphatase 1 (WIP1) (AID 1347425)
Summary of the method: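 Steps: enzyme with Rh-PBP sensor and compounds, room-temperature incubation of 1 hr, baseline read, addition of VEPPL-pS-QETFS (10 uM final), kinetic fluorescence reads at 525/598 nm. Activity equals final minus baseline signal.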

[4] = target: Calcium and integrin-binding protein 1 (Homo sapiens) (UniProt Q99828); test: Primary qHTS for Identification of Calcium Integrin Binding Protein 1 (CIB1) Competitor (AID 1508620); further: potency means the concentration at half of the fitted maximal effect
Calcium and integrin-binding protein 1 (Homo sapiens), sequence (Q99828 whole entry, looked up): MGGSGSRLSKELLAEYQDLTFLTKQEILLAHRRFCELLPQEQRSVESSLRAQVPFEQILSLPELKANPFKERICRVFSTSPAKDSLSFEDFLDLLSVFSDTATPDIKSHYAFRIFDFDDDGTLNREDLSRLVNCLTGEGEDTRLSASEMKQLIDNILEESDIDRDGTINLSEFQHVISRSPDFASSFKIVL
Summary of the method: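 Fluorescence polarization competition: CIB1-GST (1 uM final) preincubated with compound 15 min at room temperature, then FITC-labeled alphaIIb peptide (100 nM final) added for another 15 min. Polarization read at Ex 480/Em 540.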

[5] = Primary qHTS for inhibitors of La Crosse Virus (LACV) - induced cell death in SH-SY5Y cells (AID 1508616);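 further: top concentration of the series differs between compounds; higher means more rescue of cells from virus-induced death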
Summary of the method: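 Cytopathicity rescue screen: compounds pinned onto SH-SY5Y cells, which are then infected with LACV (MOI 0.01) and held 6 days at 37C. Percent activity is scaled between infected DMSO control and uninfected DMSO control.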

[6] = target: Calcium and integrin-binding protein 1 (Homo sapiens) (UniProt Q99828); test: Confirmatory qHTS for Identification of Calcium Integrin Binding Protein 1 (CIB1) Competitor (AID 1508617); further: nearly all actives have a fitted effect of over 65% in size; further: potency means the concentration at half of the fitted maximal effect
Summary of the method: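 Binding competition between test compounds and fluorescent alphaIIb peptide for 1 uM CIB1-GST is monitored by FP at 480/540 nm. Final compound range is up to 114 uM; unlabeled peptide serves as reference competitor.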

Compound	Potency [1]	Potency [2]	outcome [3]	Potency [4]	outcome [5]	Potency [6]
CC(=O)CC/C=C(\C)CC/C=C(\C)CC/C=C(\C)CCC=C(C)C	inactive	inactive	inactive	inactive	–	–
Cc1ccc(C(=O)C(=O)O)cc1C	inactive	inactive	inactive	inactive	–	–
CC(C)(C)C1CCC(CC2=C(O)c3ccccc3C(=O)C2=O)CC1 (centres undefined)	inactive	inactive	inactive	inactive	–	–
CCCC(=O)c1cc(O)c(O)cc1O	inactive	35.5 µM (active)	–	112 µM (active)	inactive	35.5 µM (active)
O=C(OCC(COC(=O)c1cccnc1)(COC(=O)c1cccnc1)COC(=O)c1cccnc1)c1cccnc1	inactive	inactive	inactive	inactive	–	–
CC(Oc1c(Cl)cccc1Cl)C1=NCCN1 (centres undefined)	inactive	inactive	inactive	inactive	–	–
CN1CCC(Nc2ncc3ncnc(Nc4ccc(F)c(Cl)c4)c3n2)CC1	18.7 µM (active)	inactive	inactive	inactive	–	–
COc1ccc2cc(C=O)ccc2c1	inactive	inactive	inactive	inactive	–	–
CCOc1ccccc1OCC1CNCCO1 (centres undefined)	inactive	inactive	inactive	inactive	–	–
O=C(O)Cn1c(=O)n(Cc2ccc(Br)cc2F)c(=O)c2ccc(Cl)cc21	inactive	inactive	–	inactive	–	–
CCCOc1ccc2c(c1)CC[C@@H]1[C@@H]2CC[C@]2(C)C(OC)CC[C@@H]12 (some centres undefined)	inactive	inactive	inactive	inactive	–	–
CCCCCOc1ccc(C2SC(=O)NC2=O)cc1OCC (centres undefined)	inactive	2.51 µM (active)	–	inactive	inactive	–
CC(=O)N1CCN(c2ccc(O)cc2)CC1	inactive	inactive	inactive	inactive	–	–
O=C1Cc2cc(Cl)ccc2N1	inactive	inactive	inactive	inactive	–	–
O=[N+]([O-])c1ccc(O)c2ncccc12	inactive	inactive	inactive	–	–	inactive
Cc1[nH]cnc1-c1ccc(Cl)cc1	inactive	inactive	inactive	inactive	–	–
CO[C@@H]1[C@@H](OC)[C@H](C)[C@@](O)(CC(=O)O)O[C@H]1[C@H](C)[C@H]1O[C@@]2(CC[C@@](C)([C@H]3CC[C@@](C)([C@@H]4O[C@@H]([C@H]5O[C@](C)(O)[C@H](C)C[C@@H]5C)C[C@@H]4OC4C[C@H](OC)[C@@H](OC)[C@H](C)O4)O3)O2)C[C@H](O)[C@H]1C (some centres undefined)	inactive	inactive	inactive	inactive	–	–

Compound	Potency [1]	Potency [2]	outcome [3]	Potency [4]	outcome [5]	Potency [6]
NC(=O)C1(N2CCCCC2)CCN(CCCN2c3ccccc3CCc3ccc(Cl)cc32)CC1	23.6 µM (active)	inactive	inactive	inactive	–	–
CCN(CC)CCN	inactive	inactive	inactive	inactive	inactive	–
Nc1ncnc2c1ncn2Cc1c(F)cccc1Cl	inactive	inactive	inactive	inactive	–	–
COc1ccc2c(c1)c(CC(=O)OC/C=C(\C)CC/C=C(\C)CCC=C(C)C)c(C)n2C(=O)c1ccc(Cl)cc1	inactive	inactive	inactive	inactive	inactive	–
CCS(=O)(=O)c1ccc(OC)c(C(=O)OC)c1	inactive	inactive	inactive	inactive	–	–
O=C(O)c1cn(C2CC2)c2cc(Cl)c(F)cc2c1=O	inactive	inactive	inactive	inactive	inactive	–
CN1CCC(=C2c3ccccc3CCc3cccnc32)CC1	inactive	inactive	inactive	inactive	inactive	–
Cc1cc(C(C)(C)C)c(O)c(C(C)(C)C)c1	inactive	inactive	inactive	inactive	–	–
O=C1NC(c2ccccc2)(c2ccccc2)C(=O)N1COP(=O)(O)O	inactive	–	inactive	inactive	inactive	–
CCN1CCN(C(=O)N[C@@H](C(=O)N[C@@H]2C(=O)N3[C@@H]2SC(C)(C)[C@H]3C(=O)O)c2ccccc2)C(=O)C1=O	inactive	–	inactive	inactive	inactive	–
Oc1cccc2[nH]ccc12	inactive	–	inactive	inactive	inactive	–
CCN(CC)C(=O)C1CN2CCc3cc(OC)c(OC)cc3C2CC1OC(C)=O (centres undefined)	inactive	–	inactive	inactive	inactive	–
CCOC(=O)Oc1ccc(CCNC(=O)[C@H](CCSC)NC(C)=O)cc1OC(=O)OCC	inactive	–	inactive	inactive	inactive	–
CCOC(=O)c1ccc(O)c(O)c1	inactive	–	inactive	inactive	inactive	–
OCCOCCN1CCN(C(c2ccccc2)c2ccc(Cl)cc2)CC1 (centres undefined)	inactive	–	–	inactive	inactive	–
CC(=O)O[C@@H]1CC2C3CCc4cc(OC(=O)c5ccccc5)ccc4C3CCC2(C)[C@H]1OC(C)=O (some centres undefined)	inactive	–	inactive	inactive	–	–
